Laboratory results as given in publication PMC4336329 (PLoS ONE, 2015).
Screen size: about 310,000 compounds; about 14,000 (4.5%) showed an effect of 50% or more. Effects have a minus sign here. Shown is part of a subset that was picked to be rich in strong results.

These compounds were tested against human ether-à-go-go-related gene (hERG) potassium channel (human, UniProt Q12809) (assay: primary screen, population patch clamp on CHO cells stably expressing hERG; higher = less effect of the substance).
human ether-à-go-go-related gene (hERG) potassium channel, sequence (Q12809 whole entry, looked up): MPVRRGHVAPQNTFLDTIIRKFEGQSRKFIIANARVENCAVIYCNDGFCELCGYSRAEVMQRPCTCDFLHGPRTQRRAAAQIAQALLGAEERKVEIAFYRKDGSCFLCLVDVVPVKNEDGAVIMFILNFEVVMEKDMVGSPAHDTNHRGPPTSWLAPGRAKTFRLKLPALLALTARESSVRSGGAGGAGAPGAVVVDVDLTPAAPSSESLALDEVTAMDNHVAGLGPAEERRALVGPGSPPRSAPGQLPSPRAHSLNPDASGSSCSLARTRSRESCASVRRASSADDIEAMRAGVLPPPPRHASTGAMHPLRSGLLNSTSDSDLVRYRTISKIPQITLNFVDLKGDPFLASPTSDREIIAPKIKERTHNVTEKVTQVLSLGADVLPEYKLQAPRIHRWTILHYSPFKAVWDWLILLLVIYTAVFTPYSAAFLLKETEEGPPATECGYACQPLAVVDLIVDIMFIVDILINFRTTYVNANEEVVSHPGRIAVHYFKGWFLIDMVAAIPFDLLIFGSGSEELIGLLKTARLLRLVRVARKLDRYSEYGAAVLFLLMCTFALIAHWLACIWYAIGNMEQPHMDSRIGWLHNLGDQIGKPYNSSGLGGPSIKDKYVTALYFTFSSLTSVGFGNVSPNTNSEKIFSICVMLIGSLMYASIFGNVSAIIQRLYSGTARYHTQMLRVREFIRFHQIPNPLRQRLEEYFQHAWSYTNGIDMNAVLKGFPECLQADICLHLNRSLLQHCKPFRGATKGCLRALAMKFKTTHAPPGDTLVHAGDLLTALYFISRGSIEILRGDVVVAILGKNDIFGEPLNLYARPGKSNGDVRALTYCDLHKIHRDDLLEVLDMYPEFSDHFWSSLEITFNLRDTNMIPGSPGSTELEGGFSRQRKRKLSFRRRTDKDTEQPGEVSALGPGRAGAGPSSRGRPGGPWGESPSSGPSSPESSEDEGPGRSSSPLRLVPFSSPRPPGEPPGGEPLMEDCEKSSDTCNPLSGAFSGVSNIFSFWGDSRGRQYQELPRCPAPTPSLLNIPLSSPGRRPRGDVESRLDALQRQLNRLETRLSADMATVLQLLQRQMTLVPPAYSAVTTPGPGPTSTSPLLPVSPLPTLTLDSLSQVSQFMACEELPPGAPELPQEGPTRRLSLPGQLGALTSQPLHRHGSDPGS
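Note: peak tail current of the secondary pulse compared with the same well before compound.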

Going from `CC(C)(C)NCc1cccn1-c1sc2c(c1C#N)CCCC2` to `Cn1c(-c2ccccc2)c[n+]2c1CCCCC2.[Br-]`, the “hERG current change (%, negative = inhibition) at 10uM” value rises from -13.4% to -0.399%.

Compared with `NC(=S)Nc1ncc(C(F)(F)F)cc1Cl`, `COc1ccccc1NC(=O)c1sc2nc(Cc3ccccc3)cc(C(F)(F)F)c2c1N` is lower in “hERG current change (%, negative = inhibition) at 10uM” value: 12.2% for the first, -7.85% for the second.

Compared with `CC(C)NC(=O)c1sc(=S)n2c1[nH]c(=O)c1ccc(C(=O)NCCc3ccc(Cl)cc3)cc12`, `COc1ccc(CCN2C(=O)C3C4CC(C5C(C(=O)N/N=C\c6ccc(Cl)cc6)=NOC45)C3C2=O)cc1OC` (stereo not drawn) is lower in “hERG current change (%, negative = inhibition) at 10uM” value: 14.1% for the first, -67.7% for the second.

Compared with `N#CC(c1ccccc1)N(CCCCl)C(=O)c1ccccc1` (stereo not drawn), `Cc1ccccc1C(NC(N)=O)c1ccccc1` (stereo not drawn) is higher in “hERG current change (%, negative = inhibition) at 10uM” value: -18.9% for the first, 0.289% for the second.

Compared with `c1ccc(OCCCc2nc(-c3ccccn3)no2)cc1`, `O=C(Nc1ccc(OCc2ccccc2Cl)cc1)c1cccnc1` is higher in “hERG current change (%, negative = inhibition) at 10uM” value: -0.0161% for the first, 1.02% for the second.

Going from `C[C@H]1CN(Cc2ccccc2)C(=O)[C@@H]1CC(=O)NCc1ccccc1` to `CCCCC[C@H]1CN(Cc2ccccc2)C(=O)[C@@H]1CC(=O)NCc1ccccc1`, the “hERG current change (%, negative = inhibition) at 10uM” value falls from 1.31% to -65.8%.

Going from `CCCCCCc1ccc(N2C[C@H](CCCCC)[C@@H](CC(=O)NCc3ccccc3)C2=O)cc1` to `CCOc1ccccc1N1CCN(C(=O)NCc2ccc(Cl)cc2)CC1`, the “hERG current change (%, negative = inhibition) at 10uM” value falls from -1.8% to -14.6%.

First: O=C(c1cccc(C(F)(F)F)c1)N1CCC(O)(CS(=O)(=O)Cc2ccc(Cl)cc2)CC1
Second: O=S(=O)(Nc1ccccc1N1CCOCC1)c1ccc(F)c(Cl)c1
The “hERG current change (%, negative = inhibition) at 10uM” value of the first is higher: 17.5% for the first, -18.6% for the second.

Going from `CCN(c1ccccc1)S(=O)(=O)c1cc(C(=O)OC(C)C(=O)Nc2ccc3c(c2)OCCO3)ccc1C` (stereo not drawn) to `Cc1ccc(S(=O)(=O)NCC(=O)Nc2ccc3c(c2)OCO3)cc1`, the “hERG current change (%, negative = inhibition) at 10uM” value falls from 14.1% to 8.87%.

Going from `Cc1ccc(-c2csc(=S)n2CC(=O)OCC(=O)NC(C)C(C)C)cc1` (stereo not drawn) to `Cc1ccc(-c2ccc(=O)n(CC(=O)NCc3ccco3)n2)cc1`, the “hERG current change (%, negative = inhibition) at 10uM” value falls from 3.12% to -10%.

Going from `CN(CC(=O)Nc1ccc(Cl)c(C(F)(F)F)c1)C(=O)C1CC(=O)N(Cc2ccco2)C1` (stereo not drawn) to `O=C(COC(=O)C1CC(=O)N(Cc2ccccc2)C1)Nc1ccc2c(c1)OCO2` (stereo not drawn), the “hERG current change (%, negative = inhibition) at 10uM” value rises from -20.1% to 5.98%.

Going from `Cc1[nH]c2ccccc2c1/C=N/NC(=O)c1ccc(N)cc1` to `COc1ccc(C(=O)N/C(=C\c2ccccc2)C(=O)N2CCOCC2)cc1`, the “hERG current change (%, negative = inhibition) at 10uM” value falls from 11.2% to -8.27%.

First: COc1ccc(CCN2C(=O)C3C4CC(C5C(C(N)=O)=NOC45)C3C2=O)cc1OC (stereo not drawn)
Second: COc1ccc(CCN2C(=O)C3C4CC(C5C(C(=O)NN)=NOC45)C3C2=O)cc1OC (stereo not drawn)
The “hERG current change (%, negative = inhibition) at 10uM” value of the first is lower: -2.12% for the first, 7.3% for the second.

First: CN(C)S(=O)(=O)N1CCC(Oc2ccc(C(=O)N3CCCCCCC3)cc2)CC1
Second: O=C(COc1ccc(S(=O)(=O)N2CCCCC2)cc1)N1CCOCC1
The “hERG current change (%, negative = inhibition) at 10uM” value of the first is higher: 10.9% for the first, 3.54% for the second.

First: CCCCOc1ccccc1N1CCN(CCCN2C(=O)C3CCCN3C2=O)CC1.Cl (stereo not drawn)
Second: COc1ccccc1N1CCN(CCCCN2C(=O)C3CCCCN3C2=O)CC1 (stereo not drawn)
The “hERG current change (%, negative = inhibition) at 10uM” value of the first is lower: -56.7% for the first, -12.8% for the second.

First: COc1ccccc1N1CCN(CCN2C(=O)C3CCCN3C2=O)CC1 (stereo not drawn)
Second: COc1ccccc1N1CCN(CCN2C(=O)C3CCCCN3C2=O)CC1 (stereo not drawn)
The “hERG current change (%, negative = inhibition) at 10uM” value of the first is higher: 12% for the first, 4.39% for the second.

Compared with `Cl.O.O=C1C2CCCCN2C(=O)N1CCCCN1CCN(c2ccccc2Oc2ccccc2)CC1` (stereo not drawn), `Cc1ccccc1N1CCN(CCCCN2C(=O)C3CCCN3C2=O)CC1.Cl.O` (stereo not drawn) is lower in “hERG current change (%, negative = inhibition) at 10uM” value: -55.7% for the first, -65.4% for the second.

First: Cc1ccc(N2CCN(CCCCN3C(=O)C4CCCN4C3=O)CC2)cc1.Cl (stereo not drawn)
Second: Cc1ccccc1N1CCN(CCCN2C(=O)C3CCCCN3C2=O)CC1 (stereo not drawn)
The “hERG current change (%, negative = inhibition) at 10uM” value of the first is lower: -23.9% for the first, -9.54% for the second.

First: CCCNC(=O)c1ccccc1N1CCN(CCCCN2C(=O)C3CCCCN3C2=O)CC1.Cl.O (stereo not drawn)
Second: CC(=O)N/C(=C/c1ccccc1)C(=O)N1CCCCC1
The “hERG current change (%, negative = inhibition) at 10uM” value of the first is lower: -33.5% for the first, 10.3% for the second.

Going from `O=C(Nc1ccccc1)OC1C2CCC1C(N1CCCCC1)CC2` (stereo not drawn) to `O=C(N/C(=C/c1ccccc1)C(=O)N1CCCCCC1)c1ccccc1`, the “hERG current change (%, negative = inhibition) at 10uM” value rises from -37.5% to -12.4%.

Going from `Cc1ccc(C(=O)N2CCCC(Nc3ccc(F)cc3)C2)cc1C` (stereo not drawn) to `CCN(CC)CCN(C(=O)c1ccc(S(=O)(=O)N(C)C2CCCCC2)cc1)c1nc2c(C)cccc2s1.Cl`, the “hERG current change (%, negative = inhibition) at 10uM” value falls from 0.463% to -13.9%.

Compared with `O=C1C2C3c4ccccc4C(c4ccccc43)C2C(=O)N1Cc1ccco1` (stereo not drawn), `CCOc1ccc(-c2nnc(-c3ccccc3)n2-c2ccccc2)cc1` is lower in “hERG current change (%, negative = inhibition) at 10uM” value: 5.12% for the first, -18.8% for the second.

First: Cn1c(=O)n(C)c2cc(S(=O)(=O)O)ccc21
Second: Cc1ccc(N2C(=O)CC(=O)NC2=O)cc1
The “hERG current change (%, negative = inhibition) at 10uM” value of the first is higher: 4.49% for the first, -16.9% for the second.

First: CCN(CC)CCN(C(=O)c1ccc(C(=O)c2ccccc2)cc1)c1nc2c(OC)cccc2s1.Cl
Second: CCN(CC)CCN(C(=O)c1ccc(C(=O)c2ccccc2)cc1)c1nc2ccc(OC)cc2s1.Cl
The “hERG current change (%, negative = inhibition) at 10uM” value of the first is lower: -68% for the first, -45.9% for the second.

Compared with `COc1cccc2sc(N(CCCN(C)C)C(=O)c3ccc(S(=O)(=O)N4CCc5ccccc5C4)cc3)nc12.Cl`, `CCN(CC)CCN(C(=O)c1ccc([N+](=O)[O-])cc1)c1nc2c(OC)cccc2s1.Cl` is lower in “hERG current change (%, negative = inhibition) at 10uM” value: 3.58% for the first, -73.2% for the second.

Going from `CN1C(=O)/C(=C/c2ccccc2OCc2cccc(F)c2)N(C)C1=S` to `Cc1cc(Oc2ccc(=O)n(C)n2)nc(SCc2ccccc2)n1`, the “hERG current change (%, negative = inhibition) at 10uM” value rises from 6.02% to 25.7%.

Compared with `Cc1nc2ccc(Cl)cc2c(=O)n1-c1ccccc1Cl`, `Cc1cccc(C)c1NC(=O)C(NC=O)c1ccccc1Cl` (stereo not drawn) is lower in “hERG current change (%, negative = inhibition) at 10uM” value: 5.06% for the first, 0.855% for the second.

Compared with `Cc1ccc(CNCC2CCCO2)o1` (stereo not drawn), `Cl.Clc1ccc(-c2ccc(CNCC3CCCO3)o2)cc1` (stereo not drawn) is lower in “hERG current change (%, negative = inhibition) at 10uM” value: 7.37% for the first, -62.4% for the second.

First: CCN(CC)CCNCc1ccc(-c2ccc(Cl)cc2)o1.Cl
Second: OCCc1ccc(-c2ccc(Cl)cc2)o1
The “hERG current change (%, negative = inhibition) at 10uM” value of the first is lower: -72.8% for the first, 7.65% for the second.

Going from `Cl.Clc1cccc(-c2ccc(CNCc3ccccn3)o2)c1` to `Cl.Fc1ccc(-c2ccc(CNCc3ccccn3)o2)cc1Cl`, the “hERG current change (%, negative = inhibition) at 10uM” value falls from -16.2% to -34.9%.

Compared with `CN1CCN(Cc2ccc(-c3ccc(Cl)cc3)o2)CC1`, `Cl.Clc1ccc(-c2ccc(CNCc3ccccn3)o2)cc1` is lower in “hERG current change (%, negative = inhibition) at 10uM” value: -31.7% for the first, -52.4% for the second.

Compared with `Cl.Clc1ccc(CNCC2CCCO2)c(Cl)c1` (stereo not drawn), `NNC(=O)c1ccc(Cl)cc1` is higher in “hERG current change (%, negative = inhibition) at 10uM” value: -2.74% for the first, 2.74% for the second.

Going from `CCCn1c(SCC(=O)NC2CC2)nnc1-c1ccccn1` to `COc1ccccc1-n1cnnc1SC1CCOC1=O` (stereo not drawn), the “hERG current change (%, negative = inhibition) at 10uM” value rises from -2.29% to 4.66%.

First: COc1ccccc1CC(=O)N1CCOCC1
Second: CC(=O)N/C(=C\c1ccccc1)C(=O)N1CCOCC1
The “hERG current change (%, negative = inhibition) at 10uM” value of the first is higher: 21% for the first, 20.1% for the second.

First: S=C(CN1CCCC1=S)N1CCOCC1
Second: O=C(/C=C/c1ccccc1)N/C(=C/c1ccccc1)C(=O)N1CCOCC1
The “hERG current change (%, negative = inhibition) at 10uM” value of the first is higher: 17.3% for the first, -58.8% for the second.

First: CCOCCOC(=O)c1ccc(-n2cnc(C)n2)nc1
Second: CCOC(=O)c1cc2oc(C)cc2n1CC(=O)OC1CCCCC1
The “hERG current change (%, negative = inhibition) at 10uM” value of the first is higher: 16.3% for the first, -5.5% for the second.

Going from `CC1Cc2ccccc2N1c1ncnc2nc[nH]c12` (stereo not drawn) to `CCOc1ccc(-n2c(-c3ccccc3)c[nH]c2=S)cc1`, the “hERG current change (%, negative = inhibition) at 10uM” value rises from -6.58% to 20.6%.

Going from `CSc1nc2nc3c(c(=O)n2[nH]1)CN(Cc1ccccc1)CC3` to `NNC(=O)Cn1nc(Cc2ccccc2)n(N)c1=O`, the “hERG current change (%, negative = inhibition) at 10uM” value rises from -20.5% to 8.22%.

Going from `CCc1ccc2c(c1)C(C)=CC(C)(C)N2` to `CC1=CC(C)(C)Nc2ccc(C)cc21`, the “hERG current change (%, negative = inhibition) at 10uM” value falls from 17% to -58.1%.

Compared with `CC1=CC(C)(C)Nc2ccc(Cc3ccc4c(c3)C(C)=CC(C)(C)N4)cc21`, `COc1ccc(CC(=O)Nc2ccc(-c3nnc(-c4ccc(C)cc4)o3)cc2)cc1` is higher in “hERG current change (%, negative = inhibition) at 10uM” value: 13.9% for the first, 19.1% for the second.

Compared with `CCOc1ccc(-n2c(-c3ccccc3)c[n+]3c2CCCCC3)cc1.[Br-]`, `CCOc1ccc(-c2c[n+]3c(n2-c2ccccc2)CCCCC3)cc1.[Br-]` is higher in “hERG current change (%, negative = inhibition) at 10uM” value: -67% for the first, -64.7% for the second.

First: COc1ccc(-c2c[n+]3c(n2-c2ccccc2)CCCCC3)cc1.[Br-]
Second: FC(F)Oc1ccc(-c2c[n+]3c(n2-c2ccccc2)CCCCC3)cc1
The “hERG current change (%, negative = inhibition) at 10uM” value of the first is higher: -18.6% for the first, -70.3% for the second.

First: CCOc1ccc(-n2c(-c3ccccc3)c[n+]3c2CCC3)cc1.[Br-]
Second: COc1ccc(/C=C(/NC(=O)/C=C/c2ccccc2)C(=O)N2CCOCC2)cc1
The “hERG current change (%, negative = inhibition) at 10uM” value of the first is higher: -54% for the first, -71.2% for the second.

Compared with `CN(C)C(CNC(=O)c1cccs1)c1cccnc1` (stereo not drawn), `COc1ccc(/C=C(/NC(=O)/C=C/c2ccccc2)C(=O)O)cc1` is higher in “hERG current change (%, negative = inhibition) at 10uM” value: 18.7% for the first, 24.9% for the second.

Compared with `C=CCN1N=C(/C=C/c2ccc(OC)cc2)CCC1=O`, `Cc1c(NC=C(C#N)C#N)c(=O)n(-c2ccccc2)n1C` is higher in “hERG current change (%, negative = inhibition) at 10uM” value: 6.48% for the first, 35.5% for the second.

First: C/C=C(\C)c1nnc(NC(=O)OCC)s1
Second: O=C(/C=C/c1ccccc1)N/C(=C/c1ccccc1)C(=O)N1CCCCC1
The “hERG current change (%, negative = inhibition) at 10uM” value of the first is higher: 8.46% for the first, -58.7% for the second.

In the case of `O=C(N/C(=C\c1ccccc1)C(=O)N1CCOCC1)c1ccccc1Cl`, the “hERG current change (%, negative = inhibition) at 10uM” value is reported as 0.479%.
